About 7,900 targets were measured; listed, in parts, are those with a hit and a random draw of the rest. About 0.6% of all pairs of compound and target were hits.
The targets below were run with NC(=O)Nc1cc(-c2cccc(F)c2)sc1C(=O)N[C@H]1CCCNC1 (assay: log2 fold change, soluble protein after heating vs DMSO (PISA); higher = thermal stabilisation; K562 cells, 10 uM, 30 min; active = over 0.2 and 3.5 SD of the protein, either way, in both replicates (recomputed)).
Procedure, shortened: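 Soluble protein was quantified by TMTpro 16plex LC-MS/MS after channel sums were equalised. It was obtained as the supernatant after 21,000xg for 90 min from pooled aliquots of K562 cells (2×10^6 cells/mL, 10 μM compound, 30 min) heated for 3 min across 48°C-58°C and extracted in PBS with 0.5% NP-40 at 4°C. Thermal stability values are relative to control samples and come from duplicates. They are given as log2 fold changes.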

UniProt Q9H300, sequence (Q9H300 whole entry, looked up): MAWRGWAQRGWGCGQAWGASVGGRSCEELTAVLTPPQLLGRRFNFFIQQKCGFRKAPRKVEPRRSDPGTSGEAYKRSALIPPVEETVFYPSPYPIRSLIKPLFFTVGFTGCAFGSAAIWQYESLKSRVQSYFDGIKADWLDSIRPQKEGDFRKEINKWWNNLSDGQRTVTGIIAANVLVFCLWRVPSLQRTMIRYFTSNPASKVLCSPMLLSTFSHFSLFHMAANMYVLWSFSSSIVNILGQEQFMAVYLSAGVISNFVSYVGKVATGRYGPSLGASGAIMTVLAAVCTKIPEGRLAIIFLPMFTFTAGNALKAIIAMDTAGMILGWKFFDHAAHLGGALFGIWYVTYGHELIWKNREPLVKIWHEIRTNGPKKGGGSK
UniProt Q8WUM4, sequence (Q8WUM4 whole entry, looked up): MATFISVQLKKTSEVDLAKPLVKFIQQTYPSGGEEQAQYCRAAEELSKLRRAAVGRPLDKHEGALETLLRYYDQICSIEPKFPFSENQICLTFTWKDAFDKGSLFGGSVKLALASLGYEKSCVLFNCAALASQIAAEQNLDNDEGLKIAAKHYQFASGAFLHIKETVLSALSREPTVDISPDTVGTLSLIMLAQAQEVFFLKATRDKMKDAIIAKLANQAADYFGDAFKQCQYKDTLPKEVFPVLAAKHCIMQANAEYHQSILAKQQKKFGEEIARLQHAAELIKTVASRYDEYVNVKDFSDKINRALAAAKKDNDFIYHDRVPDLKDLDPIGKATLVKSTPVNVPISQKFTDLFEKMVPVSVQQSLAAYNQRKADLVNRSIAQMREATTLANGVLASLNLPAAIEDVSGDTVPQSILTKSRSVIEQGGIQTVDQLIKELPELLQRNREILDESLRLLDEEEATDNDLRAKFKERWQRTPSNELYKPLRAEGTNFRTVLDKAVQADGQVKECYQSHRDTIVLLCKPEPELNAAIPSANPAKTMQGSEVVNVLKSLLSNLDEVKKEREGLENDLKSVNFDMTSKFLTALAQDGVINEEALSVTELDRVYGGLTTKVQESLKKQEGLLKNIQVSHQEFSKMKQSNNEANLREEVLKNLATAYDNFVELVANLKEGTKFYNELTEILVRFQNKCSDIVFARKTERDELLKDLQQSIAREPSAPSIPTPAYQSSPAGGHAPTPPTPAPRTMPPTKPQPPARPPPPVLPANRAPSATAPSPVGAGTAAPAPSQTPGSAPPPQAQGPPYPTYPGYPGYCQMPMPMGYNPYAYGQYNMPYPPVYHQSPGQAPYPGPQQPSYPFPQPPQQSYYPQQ
UniProt Q9H0R6, sequence (Q9H0R6 whole entry, looked up): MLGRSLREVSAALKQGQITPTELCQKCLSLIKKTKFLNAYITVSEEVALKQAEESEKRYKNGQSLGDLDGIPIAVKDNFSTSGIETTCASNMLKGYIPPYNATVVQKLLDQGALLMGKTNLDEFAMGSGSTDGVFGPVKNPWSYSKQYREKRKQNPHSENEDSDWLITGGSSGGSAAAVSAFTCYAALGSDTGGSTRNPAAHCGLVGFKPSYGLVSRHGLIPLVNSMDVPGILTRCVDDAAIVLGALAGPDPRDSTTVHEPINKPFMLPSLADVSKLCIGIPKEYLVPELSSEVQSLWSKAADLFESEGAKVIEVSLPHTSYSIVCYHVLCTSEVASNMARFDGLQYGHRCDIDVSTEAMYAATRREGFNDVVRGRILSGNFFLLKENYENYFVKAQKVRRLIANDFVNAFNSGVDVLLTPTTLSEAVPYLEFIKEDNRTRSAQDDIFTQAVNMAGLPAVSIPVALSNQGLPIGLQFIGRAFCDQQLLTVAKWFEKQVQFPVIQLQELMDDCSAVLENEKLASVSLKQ
UniProt O00408, sequence (O00408 whole entry, looked up): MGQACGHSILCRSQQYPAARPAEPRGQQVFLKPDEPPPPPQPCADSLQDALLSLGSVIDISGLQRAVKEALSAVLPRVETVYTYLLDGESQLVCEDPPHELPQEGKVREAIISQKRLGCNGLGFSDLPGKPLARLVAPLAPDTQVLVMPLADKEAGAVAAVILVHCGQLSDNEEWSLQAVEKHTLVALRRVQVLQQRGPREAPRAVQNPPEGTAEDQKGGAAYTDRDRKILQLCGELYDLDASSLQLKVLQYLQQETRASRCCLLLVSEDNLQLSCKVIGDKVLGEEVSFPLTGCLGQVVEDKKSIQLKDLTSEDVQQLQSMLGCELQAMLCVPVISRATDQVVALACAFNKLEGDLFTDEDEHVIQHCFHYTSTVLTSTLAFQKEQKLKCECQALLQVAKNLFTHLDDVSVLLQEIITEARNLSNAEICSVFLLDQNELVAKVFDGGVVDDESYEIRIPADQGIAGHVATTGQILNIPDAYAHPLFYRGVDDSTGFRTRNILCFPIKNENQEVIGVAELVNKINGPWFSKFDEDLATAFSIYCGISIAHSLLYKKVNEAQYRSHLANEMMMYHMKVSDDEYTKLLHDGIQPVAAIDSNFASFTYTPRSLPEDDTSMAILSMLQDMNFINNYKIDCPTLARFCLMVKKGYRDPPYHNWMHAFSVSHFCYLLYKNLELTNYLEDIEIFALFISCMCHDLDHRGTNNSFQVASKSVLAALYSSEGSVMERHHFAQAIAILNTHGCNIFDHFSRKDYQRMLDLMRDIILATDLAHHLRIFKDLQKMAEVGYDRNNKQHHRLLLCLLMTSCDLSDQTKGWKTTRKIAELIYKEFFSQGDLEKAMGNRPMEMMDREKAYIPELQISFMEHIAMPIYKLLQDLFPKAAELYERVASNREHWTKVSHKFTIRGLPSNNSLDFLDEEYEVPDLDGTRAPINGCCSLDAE
UniProt Q86W56, sequence (Q86W56 whole entry, looked up): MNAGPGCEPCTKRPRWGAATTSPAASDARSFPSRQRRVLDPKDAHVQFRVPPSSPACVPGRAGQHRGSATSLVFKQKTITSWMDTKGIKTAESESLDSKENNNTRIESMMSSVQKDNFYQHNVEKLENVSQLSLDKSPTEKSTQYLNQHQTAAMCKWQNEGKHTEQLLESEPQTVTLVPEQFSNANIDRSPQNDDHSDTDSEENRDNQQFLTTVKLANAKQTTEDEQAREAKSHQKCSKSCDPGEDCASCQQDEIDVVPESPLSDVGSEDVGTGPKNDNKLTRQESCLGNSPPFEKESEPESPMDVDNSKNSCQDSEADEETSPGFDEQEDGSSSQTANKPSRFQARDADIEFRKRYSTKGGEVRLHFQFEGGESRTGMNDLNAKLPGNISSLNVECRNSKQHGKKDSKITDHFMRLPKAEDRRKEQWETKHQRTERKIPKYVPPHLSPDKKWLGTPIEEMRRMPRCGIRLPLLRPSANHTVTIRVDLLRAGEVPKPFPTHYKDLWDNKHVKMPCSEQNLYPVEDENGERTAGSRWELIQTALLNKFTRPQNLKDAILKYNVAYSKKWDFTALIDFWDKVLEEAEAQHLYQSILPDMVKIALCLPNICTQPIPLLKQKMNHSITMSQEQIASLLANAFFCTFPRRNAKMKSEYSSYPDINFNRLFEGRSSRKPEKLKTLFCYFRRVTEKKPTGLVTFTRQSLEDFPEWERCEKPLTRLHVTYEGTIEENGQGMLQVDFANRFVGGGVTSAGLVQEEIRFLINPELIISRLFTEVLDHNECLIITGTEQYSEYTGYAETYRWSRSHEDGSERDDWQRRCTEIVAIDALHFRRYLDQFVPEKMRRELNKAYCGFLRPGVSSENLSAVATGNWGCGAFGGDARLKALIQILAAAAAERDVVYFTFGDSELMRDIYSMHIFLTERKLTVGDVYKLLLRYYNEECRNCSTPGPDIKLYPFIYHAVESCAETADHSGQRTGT
UniProt Q9BRX2, sequence (Q9BRX2 whole entry, looked up): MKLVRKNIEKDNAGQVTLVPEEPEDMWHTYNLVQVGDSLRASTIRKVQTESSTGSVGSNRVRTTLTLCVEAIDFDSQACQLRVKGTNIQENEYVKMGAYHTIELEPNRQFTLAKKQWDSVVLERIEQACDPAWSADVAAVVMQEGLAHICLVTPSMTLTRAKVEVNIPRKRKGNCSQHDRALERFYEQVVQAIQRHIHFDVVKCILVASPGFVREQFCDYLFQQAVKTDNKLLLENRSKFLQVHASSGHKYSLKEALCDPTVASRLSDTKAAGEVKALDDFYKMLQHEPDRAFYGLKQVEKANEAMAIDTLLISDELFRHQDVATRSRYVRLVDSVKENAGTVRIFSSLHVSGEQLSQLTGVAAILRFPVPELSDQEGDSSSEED
UniProt P14618, sequence (P14618 whole entry, looked up): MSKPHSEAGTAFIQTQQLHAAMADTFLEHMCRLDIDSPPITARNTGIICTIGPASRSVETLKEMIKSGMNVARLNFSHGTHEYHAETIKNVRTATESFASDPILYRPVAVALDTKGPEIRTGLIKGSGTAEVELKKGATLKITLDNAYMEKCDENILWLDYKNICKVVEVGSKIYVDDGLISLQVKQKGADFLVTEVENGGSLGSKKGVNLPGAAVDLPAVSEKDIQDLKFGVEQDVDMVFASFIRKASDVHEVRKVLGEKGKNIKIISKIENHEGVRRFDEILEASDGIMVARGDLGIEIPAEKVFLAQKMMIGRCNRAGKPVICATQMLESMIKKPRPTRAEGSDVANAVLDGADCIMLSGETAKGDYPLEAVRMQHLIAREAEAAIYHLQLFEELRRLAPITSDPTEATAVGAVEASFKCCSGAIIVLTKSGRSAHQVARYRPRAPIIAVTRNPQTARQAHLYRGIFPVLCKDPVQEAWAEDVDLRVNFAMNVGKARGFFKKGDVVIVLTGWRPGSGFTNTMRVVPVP
UniProt Q00577, sequence (Q00577 whole entry, looked up): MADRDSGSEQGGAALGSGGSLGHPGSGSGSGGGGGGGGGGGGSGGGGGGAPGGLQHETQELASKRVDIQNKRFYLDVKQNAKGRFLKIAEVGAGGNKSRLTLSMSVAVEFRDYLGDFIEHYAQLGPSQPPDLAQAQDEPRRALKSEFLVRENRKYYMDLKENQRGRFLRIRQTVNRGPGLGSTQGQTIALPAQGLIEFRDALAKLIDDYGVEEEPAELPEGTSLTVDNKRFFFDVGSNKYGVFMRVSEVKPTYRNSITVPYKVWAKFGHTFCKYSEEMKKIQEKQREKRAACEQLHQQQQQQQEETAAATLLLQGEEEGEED

log2 fold change, inactive:
PDE2A (UniProt O00408) 0.035
PSMC5 (UniProt P62195) 0.034
POMP (UniProt Q9Y244) 0.106
PELO (UniProt Q9BRX2) -0.028
POLR2A (UniProt P24928) -0.057
PHAX (UniProt Q9H814) 0.008
PRPF31 (UniProt Q8WWY3) -0.076
PKM isoform 2 (UniProt P14618) 0.123
PSMD11 (UniProt O00231) 0.048
PURA (UniProt Q00577) 0.015
PPIL4 (UniProt Q8WUA2) -0.021
POLR2K (UniProt P53803) -0.04
PIK3C3 (UniProt Q8NEB9) 0.068
PRIM2 (UniProt P49643) -0.035
PARG (UniProt Q86W56) 0.141
PTP4A1 (UniProt Q93096) -0.035
PPP1R14A (UniProt Q96A00) -0.051
POLR3K (UniProt Q9Y2Y1) 0.045
PARL (UniProt Q9H300) 0.025
QRSL1 (UniProt Q9H0R6) -0.092
PRPF40A (UniProt O75400) -0.014
PLA2G15 (UniProt Q8NCC3) 0.06
PATL1 (UniProt Q86TB9) 0.054
PDCD6IP (UniProt Q8WUM4) -0.055
